Results published in PubChem BioAssay (NCI).
About 79,000 compounds went through this panel and 15% of them were active in at least one assay; those are over-represented in the sample as a whole. Values without a mark were called inactive. Active and inactive are the calls of the source. Cut-off read from the data, not from the text of the source: active = growth inhibition above about 70%; inactive = the rest.

Key:
[1] = NCI Yeast Anticancer Drug Screen. Data for the rad50 strain (AID 155);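 note: 0% = growth of vehicle-only cultures of the same strain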; conditions: S. cerevisiae rad50 strain growth inhibition, stronger effect = higher value
How it was run: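 Vehicle-treated cultures provide the reference for the growth inhibition reported for compound-exposed, repair-deficient yeast.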

[2] = NCI Yeast Anticancer Drug Screen. Data for the mec2-1 strain (AID 157); conditions: S. cerevisiae mec2-1 strain, stronger effect = higher value
How it was run: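 Growth inhibition is read against vehicle-treated controls after compound exposure of the mec2-1 yeast strain, which is defective in DNA damage repair or cell cycle control.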

[3] = NCI Yeast Anticancer Drug Screen. Data for the sgs1 mgt1 strain (AID 161);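 note: 0% = growth of cultures given vehicle only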; conditions: S. cerevisiae sgs1 mgt1 strain, stronger effect = higher value
How it was run: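 Compounds are added to genetically altered yeast, and growth is compared with cultures given vehicle alone to give percent inhibition.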

[4] = NCI Yeast Anticancer Drug Screen. Data for the cln2 rad14 strain (AID 165);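 note: 0% = growth equal to vehicle treated cultures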; conditions: S. cerevisiae cln2 rad14 strain, stronger effect = higher value
How it was run: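 Growth inhibition, relative to vehicle-treated controls, is the read-out. The test organism is a yeast strain with defined genetic alterations, cln2 rad14.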

[5] = NCI Yeast Anticancer Drug Screen. Data for the bub3 strain (AID 167); conditions: S. cerevisiae bub3 mutant strain, stronger effect = higher value
How it was run: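 Mutant yeast screening strain plus compound; vehicle-treated cultures serve as the 0% inhibition reference.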

[6] = NCI Yeast Anticancer Drug Screen. Data for the mlh1 rad18 strain (AID 175); conditions: S. cerevisiae mlh1 rad18 strain growth inhibition, stronger effect = higher value
How it was run: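 Cells of a genetically altered yeast strain, deficient in DNA damage repair, were treated with compound. Their growth was then compared with that of vehicle-treated cultures to give inhibition.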

[7] = at 5.0 µM (retest, dose inferred, filed as 0.5)
[8] = at 50.0 µM (retest, dose inferred, filed as 5.0)

SMILES: CC(=O)N1c2ccccc2Sc2ccc(C(=O)CCl)cc21
- growth inhibition [1, 7]: 14%
- growth inhibition [1, 8]: 79% (active)
- growth inhibition ([1]; at 50.0 µM): 95.7% (active)
- growth inhibition [2, 7]: 19%
- growth inhibition [2, 8]: 95% (active)
- growth inhibition ([2]; at 50.0 µM): 95.7% (active)
- growth inhibition [3, 7]: 15%
- growth inhibition [3, 8]: 91% (active)
- growth inhibition ([3]; at 50.0 µM): 93.9% (active)
- growth inhibition [4, 7]: 9%
- growth inhibition [4, 8]: 50%
- growth inhibition ([4]; at 50.0 µM): 81.2% (active)
- growth inhibition [5, 7]: 8%
- growth inhibition [5, 8]: 91% (active)
- growth inhibition ([5]; at 50.0 µM): 95.8% (active)
- growth inhibition [6, 7]: 30%
- growth inhibition [6, 8]: 94% (active)
- growth inhibition ([6]; at 50.0 µM): 94.7% (active)

SMILES: Fc1cccc(NC(=S)SCc2ccc(Cl)cc2)c1
- growth inhibition [1, 7]: 20%
- growth inhibition [1, 8]: 98% (active)
- growth inhibition ([1]; at 50.0 µM): 99.4% (active)
- growth inhibition [2, 7]: 15%
- growth inhibition [2, 8]: 98% (active)
- growth inhibition ([2]; at 50.0 µM): 99.7% (active)
- growth inhibition [3, 7]: 12%
- growth inhibition [3, 8]: 99% (active)
- growth inhibition ([3]; at 50.0 µM): 99.7% (active)
- growth inhibition [4, 7]: -6%
- growth inhibition [4, 8]: 99% (active)
- growth inhibition ([4]; at 50.0 µM): 99.5% (active)
- growth inhibition [5, 7]: 10%
- growth inhibition [5, 8]: 98% (active)
- growth inhibition ([5]; at 50.0 µM): 99.5% (active)
- growth inhibition [6, 7]: 23%
- growth inhibition [6, 8]: 99% (active)
- growth inhibition ([6]; at 50.0 µM): 99.6% (active)

SMILES: Cc1c(Cl)c(S(N)(=O)=O)cc2c1NC=NS2(=O)=O
- growth inhibition [1, 7]: 10%
- growth inhibition [1, 8]: -10%
- growth inhibition ([1]; at 50.0 µM): 7.45%
- growth inhibition [2, 7]: -1%
- growth inhibition [2, 8]: 2%
- growth inhibition ([2]; at 50.0 µM): -22.8%
- growth inhibition [3, 7]: -2%
- growth inhibition [3, 8]: -14%
- growth inhibition ([3]; at 50.0 µM): -26.1%
- growth inhibition [4, 7]: 7%
- growth inhibition [4, 8]: 9%
- growth inhibition ([4]; at 50.0 µM): 22.4%
- growth inhibition [5, 7]: -13%
- growth inhibition [5, 8]: -3%
- growth inhibition ([5]; at 50.0 µM): -20.4%
- growth inhibition [6, 7]: -3%
- growth inhibition [6, 8]: 10%
- growth inhibition ([6]; at 50.0 µM): -16.6%

SMILES: CC1=C/C(=C\c2ccc([N+](=O)[O-])o2)C(=O)O1
- growth inhibition [1, 7]: 95% (active)
- growth inhibition [1, 8]: 99% (active)
- growth inhibition ([1]; at 50.0 µM): 99.3% (active)
- growth inhibition [2, 7]: 86% (active)
- growth inhibition [2, 8]: 99% (active)
- growth inhibition ([2]; at 50.0 µM): 99.5% (active)
- growth inhibition [3, 7]: 93% (active)
- growth inhibition [3, 8]: 52%
- growth inhibition ([3]; at 50.0 µM): 99.2% (active)
- growth inhibition [4, 7]: 97% (active)
- growth inhibition [4, 8]: 99% (active)
- growth inhibition ([4]; at 50.0 µM): 99.3% (active)
- growth inhibition [5, 7]: 49%
- growth inhibition [5, 8]: 99% (active)
- growth inhibition ([5]; at 50.0 µM): 98.8% (active)
- growth inhibition [6, 7]: 97% (active)
- growth inhibition [6, 8]: 99% (active)
- growth inhibition ([6]; at 50.0 µM): 99.2% (active)

SMILES: O=c1c2ccccc2sc2c(CO)ccc(NCCN3CCCCC3)c12
- growth inhibition [1, 7]: -5%
- growth inhibition [1, 8]: 45%
- growth inhibition ([1]; at 50.0 µM): 71.2% (active)
- growth inhibition [2, 7]: 6%
- growth inhibition [2, 8]: -21%
- growth inhibition ([2]; at 50.0 µM): 23.6%
- growth inhibition [3, 7]: -9%
- growth inhibition [3, 8]: 35%
- growth inhibition ([3]; at 50.0 µM): 34.5%
- growth inhibition [4, 7]: -21%
- growth inhibition [4, 8]: 13%
- growth inhibition ([4]; at 50.0 µM): 24.5%
- growth inhibition [5, 7]: 12%
- growth inhibition [5, 8]: 13%
- growth inhibition ([5]; at 50.0 µM): 25.4%
- growth inhibition [6, 7]: 2%
- growth inhibition [6, 8]: 40%
- growth inhibition ([6]; at 50.0 µM): 40.1%

SMILES: Cc1ccccc1Oc1ccccc1N
- growth inhibition [1, 7]: 12%
- growth inhibition [1, 8]: 38%
- growth inhibition ([1]; at 50.0 µM): 79.2% (active)
- growth inhibition [2, 7]: -26%
- growth inhibition [2, 8]: 15%
- growth inhibition ([2]; at 50.0 µM): 65.9%
- growth inhibition [3, 7]: -1%
- growth inhibition [3, 8]: 1%
- growth inhibition ([3]; at 50.0 µM): 69.8%
- growth inhibition [4, 7]: 9%
- growth inhibition [4, 8]: 34%
- growth inhibition ([4]; at 50.0 µM): 78.4% (active)
- growth inhibition [5, 7]: -16%
- growth inhibition [5, 8]: 10%
- growth inhibition ([5]; at 50.0 µM): 58.6%
- growth inhibition [6, 7]: -15%
- growth inhibition [6, 8]: 39%
- growth inhibition ([6]; at 50.0 µM): 81.8% (active)

SMILES: NS(=O)(=O)c1ccc(-n2cccc2)cc1
- growth inhibition [1, 7]: 0%
- growth inhibition [1, 8]: -4%
- growth inhibition ([1]; at 50.0 µM): 10.6%
- growth inhibition [2, 7]: -2%
- growth inhibition [2, 8]: -3%
- growth inhibition ([2]; at 50.0 µM): -11.3%
- growth inhibition [3, 7]: -1%
- growth inhibition [3, 8]: -3%
- growth inhibition ([3]; at 50.0 µM): -1.6%
- growth inhibition [4, 7]: 1%
- growth inhibition [4, 8]: -1%
- growth inhibition ([4]; at 50.0 µM): 56.6%
- growth inhibition [5, 7]: -6%
- growth inhibition [5, 8]: -7%
- growth inhibition ([5]; at 50.0 µM): 23.5%
- growth inhibition [6, 7]: -2%
- growth inhibition [6, 8]: -3%
- growth inhibition ([6]; at 50.0 µM): 7.7%

SMILES: Cc1ccc(C(=O)OCCN2CCN(c3ccccc3)CC2)c([N+](=O)[O-])c1OCc1ccccc1
- growth inhibition [1, 7]: 30%
- growth inhibition [1, 8]: 66%
- growth inhibition ([1]; at 50.0 µM): 87% (active)
- growth inhibition [2, 7]: 36%
- growth inhibition [2, 8]: 43%
- growth inhibition ([2]; at 50.0 µM): 63.9%
- growth inhibition [3, 7]: 25%
- growth inhibition [3, 8]: 82% (active)
- growth inhibition ([3]; at 50.0 µM): 89.3% (active)
- growth inhibition [4, 7]: 24%
- growth inhibition [4, 8]: 64%
- growth inhibition ([4]; at 50.0 µM): 74% (active)
- growth inhibition [5, 7]: 28%
- growth inhibition [5, 8]: 70% (active)
- growth inhibition ([5]; at 50.0 µM): 72.7% (active)
- growth inhibition [6, 7]: 19%
- growth inhibition [6, 8]: 78% (active)
- growth inhibition ([6]; at 50.0 µM): 90.6% (active)

SMILES: O=C(NCCCCC(NC(=O)OCc1ccccc1)C(=O)Nc1ccc(Nc2ccc(NC(=O)C(CCCCNC(=O)OCc3ccccc3)NC(=O)OCc3ccccc3)cc2)cc1)OCc1ccccc1 (configuration not stated)
- growth inhibition [1, 7]: 0%
- growth inhibition [1, 8]: -12%
- growth inhibition ([1]; at 50.0 µM): 99% (active)
- growth inhibition [2, 7]: -3%
- growth inhibition [2, 8]: -13%
- growth inhibition ([2]; at 50.0 µM): 99.5% (active)
- growth inhibition [3, 7]: -2%
- growth inhibition [3, 8]: -29%
- growth inhibition ([3]; at 50.0 µM): 99.4% (active)
- growth inhibition [4, 7]: -1%
- growth inhibition [4, 8]: 0%
- growth inhibition ([4]; at 50.0 µM): 87.7% (active)
- growth inhibition [5, 7]: 2%
- growth inhibition [5, 8]: 34%
- growth inhibition ([5]; at 50.0 µM): 99.1% (active)
- growth inhibition [6, 7]: -1%
- growth inhibition [6, 8]: -12%
- growth inhibition ([6]; at 50.0 µM): 98.4% (active)
